CHO-K1 Ca ag: counter-screen for M1 agonists: effect in parental CHO-K1 cells | activation, % at 3 µM | Fluo-8 calcium fluorescence; scaled to maximal ATP response, vehicle zero | AID 602248 | 360,000 compounds, 0.48% hits; in the data active = activation above about 15%;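 also: untransfected CHO-K1 host cells lacking M1 receptor as counterscreen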
CHRM1 antagonist: antagonists of human M1 muscarinic receptor. CHO-K1 hM1, Fluo-8 calcium fluorescence, ACh EC80 antagonist. P11229. 360,000 compounds, 1.3% hits. inhibition, % at 3 µM. AID 588852;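 active = percent inhibition above its own plate's cutoff, namely the mean of that plate's compound wells plus 3 SD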;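 also: peak over basal fluorescence ratio during 140 s after agonist addition; 0% = ACh EC80 plus DMSO and 100% = DMSO alone without agonist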
Target sequence (P11229 whole entry, looked up): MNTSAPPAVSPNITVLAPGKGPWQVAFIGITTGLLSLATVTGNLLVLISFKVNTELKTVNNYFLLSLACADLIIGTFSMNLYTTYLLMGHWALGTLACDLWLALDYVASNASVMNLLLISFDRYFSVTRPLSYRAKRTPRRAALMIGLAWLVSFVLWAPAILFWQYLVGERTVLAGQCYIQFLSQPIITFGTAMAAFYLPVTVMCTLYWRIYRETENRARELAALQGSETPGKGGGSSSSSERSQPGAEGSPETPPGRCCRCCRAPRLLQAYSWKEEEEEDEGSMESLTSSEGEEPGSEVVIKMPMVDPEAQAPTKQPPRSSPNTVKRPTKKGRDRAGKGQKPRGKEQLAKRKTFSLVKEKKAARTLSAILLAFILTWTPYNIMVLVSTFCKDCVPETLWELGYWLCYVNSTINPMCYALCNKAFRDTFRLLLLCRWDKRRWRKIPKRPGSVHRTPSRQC
CHRM1 PAM: potentiates human M1 receptor response to acetylcholine; 360,000 compounds, 0.088% hits; P11229; CHO-K1 hM1, Fluo-8 calcium fluorescence, ACh EC20; 0% = ACh EC20, 100% = maximal ACh; activation, % at 3 µM; in the data active = activation above about 19%, passing the limit was not always enough
CHO-K1 Ca antag: M1 antagonist counterscreen hit in parental CHO-K1 cells; ATP-induced calcium, Fluo-8 fluorescence; inhibition, % at 3 µM; 360,000 compounds, 0.6% hits;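 active = inhibition above a per-plate cutoff, the plate's mean sample inhibition plus 3 SD, cut at about 24% in these data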;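 also: 0% = DMSO plus EC80 ATP and 100% = DMSO alone without ATP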
CHO-K1 Ca PAM: M1 PAM counterscreen hit in parental CHO-K1 cells; ATP EC20, Fluo-8 calcium fluorescence; 0% at ATP EC20, 100% at ATP max; activation, % at 3 µM; 360,000 compounds, 0.02% hits; AID 602247;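 active = activation above the run cutoff, the mean activation of all test compounds plus 3 SD, cut at about 40% in these data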;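 also: peak over basal fluorescence ratio in a 140 s read after ATP addition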
CHRM1 agonist: human M1 muscarinic receptor agonism. CHO-K1 hM1, Fluo-8 calcium fluorescence, agonist mode; 0% DMSO, 100% acetylcholine EC100. activation, % at 3 µM. 360,000 compounds, 0.33% hits. AID 588814;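 active = activation above the run's mean compound activation plus 3 SD, cut at about 16% in these data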;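 also: peak over basal fluorescence ratio within a 140 s kinetic read after compound addition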
* = called active by the depositor; ! = not active in a repeat. Compounds with a hit are over-represented: about 2.3% of the library has one in this group of screens.

SMILES | CHO-K1 Ca ag | CHRM1 antagonist | CHRM1 PAM | CHO-K1 Ca antag | CHO-K1 Ca PAM | CHRM1 agonist
COc1ccc(NC(=O)NCCc2cccc(Cl)c2)cc1OC | 1 | -10 | 6 | 4 | 14 | -8
CCOC(=O)C1(CC2CC2)CCN(Cc2cn(C)c3ccccc23)CC1 | 3 | 32* | -24 | 4 | 13 | -11
COc1ccccc1-c1nnc(SCC(=O)NC2CCS(=O)(=O)C2)n1CCc1ccccc1 (stereo unspecified) | 0 | -2 | 7 | 3 | 1 | -8
COc1cccc(NC(=O)CN(C)C(=O)c2cc(-c3ccc(F)cc3)nc3ccccc23)c1 | 8 | 27* | -6 | 10 | 1 | 0
O=C(NCCc1ccccc1)C1CCN(S(=O)(=O)c2ccc(-n3cnnn3)cc2)CC1 | 1 | -8 | 4 | -4 | 18 | -3
CCCCCNC(=O)C1CC(=O)OC12CCCCC2 (stereo unspecified) | 0 | 1 | 6 | 3 | 8 | -7
O=C(NCC1CCCO1)C1CCN(C2CCN(CCCC3CCCC3)CC2)CC1 (stereo unspecified) | 0 | -3 | 9 | 4 | 7 | -11
CCOCc1c(C(=O)NCC(c2ccco2)N2CCCC2)oc2ccccc12 (stereo unspecified) | 0 | 28* | -18 | 14 | -20 | -9
CC(=O)Oc1ccccc1C(=O)Nc1ccccc1C(=O)N1CCCCC1 | 0 | -14 | 15 | 1 | -10 | 4
Cc1cc(O)c(C(=O)/C=C/c2ccccc2Br)c(=O)o1 | 18* | -5 | 8 | 6 | 8 | 0
COc1ccc(CNC(=O)CCNC(=O)C2CCN(S(=O)(=O)c3ccc(OC)cc3)CC2)cc1 | 0 | -33 | 27* | -13 | 16 | 1
CCOC(=O)C1CCCN(C(=O)CCc2nnc(-c3ccc(C(C)=O)s3)o2)C1 (stereo unspecified) | 1 | 9 | -11 | -13 | 14 | 29*
Cc1ccc(Nc2nc(-c3c(C)nc4ncccn34)cs2)cc1 | 5 | -9 | 5 | -13 | 23 | -4
COc1ccccc1N=C1NC(=O)/C(=C/c2ccc(N(C)C)cc2)S1 | 32* | 10 | -2 | 29* | 0 | 22*
COCCN(C(=O)CSc1nc2ccccc2c(=O)n1CC(C)C)c1c(N)n(Cc2ccccc2)c(=O)[nH]c1=O | 20* | -9 | 15 | 1 | 16 | -10
Cc1ccccc1NC(=O)Cc1nc(COC(=O)CCNS(=O)(=O)c2ccccc2)cs1 | 4 | -7 | 10 | -6 | -2 | 1
COc1ccc2cc1Oc1ccc(cc1)CC1c3c(cc(OC)c4c3Oc3cc5c(cc3O4)CCNC5C2)CCN1C (stereo unspecified) | 3 | 91* | -35 | -1 | -6 | -12
CC(C)(C)OC(=O)N1CCC[C@H]1C(=O)N/N=C/c1ccc2ncccc2c1 | 1 | -5 | 5 | -8 | 18 | -4
CC(NC(=O)c1ccccc1NC(=O)CN1CCN(c2ccccc2O)CC1)c1ccccc1 (stereo unspecified) | 4 | 13 | -5 | -21 | 21 | 2
COc1cccc(OC)c1C(=O)Nc1ccc(N2CCCC2)cc1 | 0 | 31* | -19 | -2 | -18 | -7
Cc1ccc(NC(=O)CNC(=O)c2cccc(C)c2)nc1 | 0 | -7 | 0 | 3 | 11 | 21*
COc1cccc(CN(C)C(=O)c2cccc(S(=O)(=O)N3CCN(c4ccc(F)cc4)CC3)c2)c1OC | 10 | 28* | -10 | 11 | -22 | -2
Cc1cccc(CS(=O)(=O)Cc2ccc(C(=O)NCc3ccccc3)o2)c1 | 6 | -13 | 6 | -13 | 11 | 0
OC(COc1ccc2c(c1)CCC2)CN1CCN(c2ccccc2F)CC1 (stereo unspecified) | 3 | -4 | 1 | -17 | 11 | -7
COC(C/C=C/[C@H](O)[C@@H](C)OCc1ccccc1)OC | 1 | 0 | 5 | -14 | 5 | -4
SMILES | CHO-K1 Ca ag | CHRM1 antagonist | CHRM1 PAM | CHO-K1 Ca antag | CHO-K1 Ca PAM | CHRM1 agonist
O=C(c1cc(COc2cccc(C(F)(F)F)c2)on1)N1CCC(c2ccccc2)CC1 | 1 | 3 | -5 | -13 | -3 | -2
Cc1ccccc1C(=O)Oc1cc(N)n(S(C)(=O)=O)n1 | -1 | -4 | 7 | 24* | -15 | -5
Fc1ccc(NC(=S)NC2CCN(Cc3ccccc3)CC2)cc1 | 5 | 7 | -9 | -6 | 3 | -7
CCc1cc(C(=O)NCC(c2ccco2)N2CCCCC2)sc1C (stereo unspecified) | -1 | 29* | -19 | 1 | -16 | -9
CCc1nnc(NC(=O)CSc2nccn2-c2cc(C)cc(C)c2)s1 | 0 | -16 | 19 | -4 | 10 | 5
Cc1cccc(CC(=O)N2CCN(C(=O)c3ccco3)CC2)c1 | 1 | -5 | 1 | -10 | -8 | -3
COC(=O)c1ccc(NC(=S)NCc2ccco2)cc1 | 1 | 4 | -3 | 30* | -14 | 2
CCc1nc2ccc(C(=O)Nc3cccc(OCC(=O)N(C)C)c3)cn2c1N(C)C(=O)c1ccncc1 | 1 | -19 | 9 | -17 | 10 | -2
Cc1ccc(S(=O)(=O)Nc2ccc(C(=O)N3CCCC3)cc2)cc1 | 2 | 1 | 5 | -7 | 13 | -2
C=C(C)C(=O)Nc1cccnc1Oc1ccc(F)cc1F | 0 | -7 | 7 | -7 | 8 | -3
Cc1cccc(NC(=O)CSc2ccc3nnc(-c4cccnc4)n3n2)c1 | 0 | -1 | 12 | -12 | 6 | 7
CN(C)c1ccc(/C=C/C(=O)c2cccnc2)cc1 | 65* | 28 | -18 | 20 | -8 | 60*
O=C1C2C3c4ccccc4C(c4ccccc43)C2C(=O)N1c1nc(-c2ccccc2)cs1 (stereo unspecified) | 0 | -6 | 20* | 5 | -2 | 0
CC1(C(=O)NCc2ccccc2)CCC(=O)N1CCOc1ccccc1 (stereo unspecified) | 0 | 13 | -4 | 27* | -8 | -5
COCCN(CCOC)S(=O)(=O)c1ccc(C(=O)Nc2ccc([N+](=O)[O-])cc2OC)cc1 | 1 | -5 | 2 | 2 | -14 | -4
Cc1ccccc1NC(=O)C(=O)NNC(=O)COc1ccc2ccccc2c1 | 0 | 15 | -6 | -1 | 5 | -2
Cc1ccc(C)c(Cn2nc3c4ccccc4n(Cc4ccccc4)cc-3c2=O)c1 | 0 | 62* | -7 | -8 | 19 | 64*
COc1cccc(CN2CCN(C(=O)c3ccc(-c4ccccc4)cc3)CC2)c1 | 16* | 10 | -3 | 5 | 11 | -4
COc1ccc(NC(=S)N(CCCN2CCC(C)CC2)Cc2cccs2)cc1 | 1 | 0 | 1 | -19 | 9 | -6
COc1ccccc1C1N(c2cc(Cl)ccc2OC)C(=O)C2CCCN21 (stereo unspecified) | 0 | -7 | 3 | 27* | -13 | -5
CC(=O)Nc1sc2c(c1C(c1ccccn1)N1CCCC1)CCCC2 (stereo unspecified) | 0 | 14 | -6 | 0 | -18 | 4
CCOc1ccc(/C=C2\CCCc3c2nc2ccccc2c3C(=O)O)cc1OC | 45* | 7 | -6 | 11 | 7 | 53*
c1ccc(CC(Nc2ccccn2)c2ccccc2)cc1 (stereo unspecified) | 1 | -6 | 2 | -6 | -3 | -11

Screening data from PubChem.
